Among the data in PubChem BioAssay are z-score and composite z-score values, retold here.

Calls of active or inactive are those of the source. Unless noted, how the calls were made is not given here.

Test [1] in a line: resazurin metabolic signal in HepG2 cells – cell-based, resazurin fluorescence, 24 h, PK04 Diversity Set, profiling panel (AID 1172). Further: test concentration not given here. To be noted: HepG2 viability, higher = more signal.
Test [2] in a line: budding yeast growth changes without added modifier – OD600, strain BY4716, 24 h, basal condition, primary screen (AID 1173). To be noted: S. cerevisiae BY4716 growth, OD600, 24 h; higher = more signal, called active from +8 up or from −8 down.
The nature of test [3]: viability profiling in MM1S myeloma cells – cell-based, resazurin fluorescence, basal, 24 h, PK04 Diversity Set, profiling panel (AID 1174).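 Further: MM1S multiple myeloma cell line; test concentration not given here.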 To be noted: higher = more signal, called active from +8 up or from −8 down. Background: The colour change of resazurin is a common sign of viable cells or microbes.
Test [4] concerns the target Dihydroorotate dehydrogenase (quinone), mitochondrial (Plasmodium falciparum (isolate 3D7)) (UniProt Q08210). Put plainly: inhibition of P. falciparum DHODH – biochemical, C-terminal His tag, absorbance 600 nm, primary screen (AID 1175).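 Further: recombinant parasite enzyme with a five histidine tag at its C terminus; test concentration not given here.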 As to conditions: PfDHODH enzyme, DCIP absorbance 600 nm; higher = more signal, called active from +8 up or from −8 down.
Test [5] in a line: inhibition of PAO1 biofilm formation – strain PAO1, LB-PBS medium, absorbance 600 nm, primary screen (AID 1176). Further: test concentration not given here. As to conditions: P. aeruginosa PAO1 growth/biofilm, A600, 12 h; higher = more signal.
The nature of test [6]: growth modulation of vineyard yeast isolate – strain RM11-1a, OD600, basal, 24 h, primary screen (AID 1177).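 Further: cultures grown under basal conditions with no added stressor; test concentration not given here.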 To be noted: S. cerevisiae RM11-1a growth, OD600, 24 h; higher = more signal, called active from +8 up or from −8 down.
The nature of test [7]: growth of efflux-deficient E. coli DRC39 – strain DRC39, OD650, 24 h, E. coli filamentation inducers, primary screen (AID 1178).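 Further: growth measured as culture turbidity by optical density at 650 nm; test concentration not given here.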 To be noted: E. coli DRC39 acrAB, higher = more signal, called active from +8 up or from −8 down.
Test [8] in a line: growth of efflux-deficient E. coli DRC39 – strain DRC39, OD650, 48 h, E. coli filamentation inducers, primary screen (AID 1179).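 Further: screen aims at cell division blockers that make cells filament.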 As to conditions: E. coli DRC39 delta-acrAB growth, higher = more signal, called active from +8 up or from −8 down.
The nature of test [9]: viability profiling in RPMI8226 myeloma cells – cell-based, resazurin fluorescence, basal, 24 h, PK04 Diversity Set, profiling panel (AID 1180).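 Further: RPMI8826 multiple myeloma cell line at 5000 cells per well; test concentration not given here.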 As to conditions: higher = more signal.
Test [10] addresses E3 ubiquitin-protein ligase XIAP (Homo sapiens) (UniProt P98170). Put plainly: small molecules binding XIAP protein – biophysical, small-molecule microarray, fluorescence 635 nm, primary screen (AID 1181).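 Further: score merges 667 nm emission and signal to noise over triplicate slides.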 To be noted: higher = more signal.

E3 ubiquitin-protein ligase XIAP (Homo sapiens), sequence (P98170 whole entry, looked up): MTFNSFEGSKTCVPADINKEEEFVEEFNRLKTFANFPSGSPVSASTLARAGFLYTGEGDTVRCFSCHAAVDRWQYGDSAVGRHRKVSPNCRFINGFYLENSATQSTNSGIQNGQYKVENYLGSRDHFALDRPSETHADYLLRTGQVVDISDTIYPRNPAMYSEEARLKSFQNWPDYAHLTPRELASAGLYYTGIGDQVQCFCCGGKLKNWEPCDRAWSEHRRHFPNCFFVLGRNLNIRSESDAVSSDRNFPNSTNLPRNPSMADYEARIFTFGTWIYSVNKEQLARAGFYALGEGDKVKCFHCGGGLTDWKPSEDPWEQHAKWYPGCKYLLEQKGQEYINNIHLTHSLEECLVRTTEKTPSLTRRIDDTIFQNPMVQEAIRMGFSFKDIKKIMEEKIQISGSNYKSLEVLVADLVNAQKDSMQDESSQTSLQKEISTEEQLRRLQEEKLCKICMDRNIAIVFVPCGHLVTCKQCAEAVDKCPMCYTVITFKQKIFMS
Dihydroorotate dehydrogenase (quinone), mitochondrial (Plasmodium falciparum (isolate 3D7)), sequence (Q08210 whole entry, looked up): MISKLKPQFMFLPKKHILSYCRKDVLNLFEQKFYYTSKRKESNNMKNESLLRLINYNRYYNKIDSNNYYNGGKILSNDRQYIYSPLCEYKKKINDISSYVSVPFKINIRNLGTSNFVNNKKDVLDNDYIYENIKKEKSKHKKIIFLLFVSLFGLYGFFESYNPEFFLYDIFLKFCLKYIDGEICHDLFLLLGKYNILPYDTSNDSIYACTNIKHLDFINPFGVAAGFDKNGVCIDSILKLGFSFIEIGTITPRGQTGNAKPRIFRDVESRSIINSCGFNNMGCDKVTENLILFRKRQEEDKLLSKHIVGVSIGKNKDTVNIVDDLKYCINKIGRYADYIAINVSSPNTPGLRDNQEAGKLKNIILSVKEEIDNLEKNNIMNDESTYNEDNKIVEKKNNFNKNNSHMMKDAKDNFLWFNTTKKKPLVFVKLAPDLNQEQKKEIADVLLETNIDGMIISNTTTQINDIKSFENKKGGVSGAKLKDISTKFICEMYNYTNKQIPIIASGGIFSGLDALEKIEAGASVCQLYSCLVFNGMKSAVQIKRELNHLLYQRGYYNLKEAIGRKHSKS

For the compound `C=CCN1C(=O)[C@@]2(O[C@@H](CCO)[C@H]([Si](C)(C)c3ccc(OC)cc3)[C@H]2C)c2cc(NC(=O)c3ccc(OC)cc3)ccc21`, the z-score was -2.49 in test [1]; -1.77 (inactive) in [2]; -3.52 (inactive) in test [3]; 1.53 (inactive) in test [5]; 1.69 (inactive) in test [6]; 1.22 (inactive) in [7]. Moreover, the figures for the z-score in test [8] and in [9] were 0.586 (inactive) and -4.92, respectively. In addition, the composite z-score in test [4] is -1.21 (inactive); in test [10] it was -0.154.
With `COc1ccc(CCN2C(=O)[C@@]3(Cc4ccccc42)c2ccccc2C(=O)N(Cc2ccccc2C(F)(F)F)[C@H]3c2ccc(CO)cc2)cc1`, the z-score in [1] was -0.104; in test [2], 0.512 (inactive); in test [3], 0.35 (inactive); in [5], 0.31 (inactive); in [6], -0.443 (inactive); in test [7], -0.0813 (inactive). Besides, the z-score is -0.374 (inactive) in test [8] and -0.816 in [9]. The results for the composite z-score in test [4] and in test [10] were -21.6 (active) and -0.0102, respectively.
As to `CC(C)(C)OC(=O)CC[C@@]1(C(N)=O)N=C(c2ccc(OCCCO)cc2)O[C@@H]1c1ccccc1`, the z-score in test [1] is -0.175; in [2], -0.63 (inactive); in [3] it was -0.121 (inactive); in [5] it was 0.469 (inactive); in test [6], -0.412 (inactive); in [7], -0.352 (inactive). The z-score in [8] is -1.12 (inactive); in test [9] it was -0.359. For the same compound, the composite z-score in [4] was 0.0187 (inactive); in [10], -0.18.
With `CO[C@H]1O[C@H](CO)[C@@H](OC(=O)Nc2ccc(Br)cc2)[C@H](OC(=O)c2cc3ccccc3[nH]2)[C@H]1OC(=O)c1cc2ccccc2[nH]1`, the z-score is -3.36 in test [1]; -0.98 (inactive) in test [2]; -2.32 (inactive) in test [3]; 1.16 (inactive) in test [5]; -1.02 (inactive) in test [6]; 1.21 (inactive) in test [7]. Besides, the z-score was 1.78 (inactive) in test [8] and -4.77 in test [9]. Also, the composite z-score is -1.2 (inactive) in test [4] and -0.0011 in [10].
As to `COCC(=C=CC[C@@H](O)c1ccccc1OCCO)C[C@@H](O)c1cc(Cl)cc(Cl)c1O`, the z-score was -0.127 in test [1]; -2.33 (inactive) in test [2]; -0.541 (inactive) in [3]; 0.26 (inactive) in test [5]; 0.216 (inactive) in test [6]; -0.259 (inactive) in [7]. Besides, the z-score in test [8] is -0.424 (inactive); in test [9] it was -0.394. Moreover, the composite z-score in [4] was -1.31 (inactive); in [10], -0.0553.
`CN1C(=O)C2C=CC(C(O)Cc3ccccc3)N(Nc3ccccc3)C2C1=O` (stereo not given): the z-score in test [1] was -0.355; in [2] it was -0.836 (inactive); in test [3] it was -0.808 (inactive); in test [5], 1.07 (inactive); in [6], 0.217 (inactive); in test [7], -0.553 (inactive). The z-score is -0.801 (inactive) in test [8] and -0.541 in test [9]. The figures for the composite z-score in test [4] and in test [10] were 0.295 (inactive) and -0.189, respectively.
Take `CC(C)C[C@@H]1NC(=O)[C@H]2C[C@@H](C(=O)NCCCCCCN)[C@@H](c3ccc(O)cc3)N2C1=O`: the z-score in test [1] is -0.632; in test [2], -0.134 (inactive); in test [3], -0.403 (inactive); in test [5] it was -0.226 (inactive); in [6], -0.459 (inactive); in [7] it was -0.396 (inactive). Besides, the z-score in test [8] was -0.975 (inactive); in test [9], -0.299. The composite z-score was 0.0444 (inactive) in test [4] and -0.338 in test [10].
On to `COC(=O)C(CC#Cc1ccc2c(c1)[C@]1(C(=O)N2)[C@H](c2ccc(O)cc2)N2[C@H](c3ccccc3)[C@H](c3ccccc3)OC(=O)[C@H]2[C@@H]1C(=O)Nc1nc2ccccc2s1)C(=O)OC`, for which the z-score is 0.0384 in [1]; -1.11 (inactive) in test [2]; 1.05 (inactive) in test [3]; 1.27 (inactive) in test [5]; -1.44 (inactive) in test [6]; 0.666 (inactive) in test [7]. The z-score in [8] was 1.04 (inactive); in [9], 0.12. For the same compound, the composite z-score in test [4] was -5.21 (inactive); in [10] it was -0.313.
Take `COCCOC(=O)N1C(=O)[C@@]2(c3cc(C#Cc4ccc(OC)cc4)ccc31)[C@H](C(=O)N1CCCCCCC1)[C@H]1C(=O)O[C@H](c3ccccc3)[C@H](c3ccccc3)N1[C@@H]2c1ccc(OCCO)cc1`: the z-score is 0.73 in test [1]; 0.777 (inactive) in [2]; 1.15 (inactive) in [3]; 3.3 (inactive) in test [5]; 0.262 (inactive) in [6]; 1.11 (inactive) in test [7]. The z-score in test [8] is 2.25 (inactive); in test [9], 0.425. The composite z-score in test [4] is -1.37 (inactive); in test [10], 0.47.
Consider `NC(=O)[C@@H]1[C@H]2C(=O)O[C@H](c3ccccc3)[C@H](c3ccccc3)N2[C@H](c2ccc(O)cc2)[C@@]12C(=O)Nc1ccc(C#CC3(O)CCCCCC3)cc12`, for which the z-score in test [1] is -0.0265; in test [2], -1.32 (inactive); in [3], 0.475 (inactive); in [5] it was 0.654 (inactive); in test [6], 0.591 (inactive); in test [7], -0.84 (inactive). Besides, the z-score was -0.184 (inactive) in [8] and -0.49 in test [9]. In addition, the composite z-score in test [4] is -0.387 (inactive); in test [10], -0.113.
For the compound `[N-]=[N+]=Nc1ccccc1C[C@]1(C(=O)NCC(O)CO)N=C(c2ccc(OCCCO)cc2)O[C@H]1c1ccccc1N=[N+]=[N-]` (stereo not given in full), the z-score in [1] was -1.01; in test [2] it was -1.14 (inactive); in test [3], -2.08 (inactive); in test [5], -0.428 (inactive); in [6], 1.52 (inactive); in test [7], -0.0211 (inactive). In addition, the results for the z-score in test [8] and in [9] were 0.622 (inactive) and -1.99, respectively. In addition, the composite z-score in test [4] is 0.139 (inactive); in test [10] it was 0.0968.
`C[C@@H]1ON(c2cccc(C(=O)OC(C)(C)C)c2)[C@H](c2ccc(Br)cc2)[C@H]1C(=O)N1C(=O)OC[C@H]1Cc1ccccc1`: the z-score in test [1] was 0.0192; in test [2], 0.724 (inactive); in test [3], 0.433 (inactive); in test [5], -0.295 (inactive); in [6] it was 0.872 (inactive); in test [7], -0.741 (inactive). For the same compound, the z-score is -0.472 (inactive) in [8] and 1.25 in test [9]. In addition, the composite z-score is 1.17 (inactive) in [4] and 0.127 in [10].
As for `CC(=O)N1Cc2ccccc2C[C@@]2(COC(c3ccc(OCCCO)cc3)=N2)C1=O`, the z-score in [1] was 1.17; in [2], -0.797 (inactive); in test [3] it was -0.15 (inactive); in [5], 2.26 (inactive); in test [6], -0.723 (inactive); in test [7], 1.73 (inactive). Besides, the values for the z-score in [8] and in [9] were 2.3 (inactive) and 0.266, respectively. The results for the composite z-score in test [4] and in test [10] were -0.469 (inactive) and 1.2, respectively.
